Results taken from the supplement of paper PMC11732987, “Enantioselective OTUD7B fragment discovery through chemoproteomics screening and high-throughput optimisation” (Communications Chemistry, 2025).

Key:
Assay in all cases: log2 ratio of Biotin-Ahx-Ub-VS probe labelling (fragment/DMSO); higher = less target engagement (more negative = stronger competition), active = hit call of the paper (q ≤ 0.05, log2 ratio ≤ -1)
Conditions in all cases: compound concentration: 200 uM; treatment time: 3 h
USP19 = biological target: T1, USP19 (UniProt O94966)
T1 sequence (whole entry): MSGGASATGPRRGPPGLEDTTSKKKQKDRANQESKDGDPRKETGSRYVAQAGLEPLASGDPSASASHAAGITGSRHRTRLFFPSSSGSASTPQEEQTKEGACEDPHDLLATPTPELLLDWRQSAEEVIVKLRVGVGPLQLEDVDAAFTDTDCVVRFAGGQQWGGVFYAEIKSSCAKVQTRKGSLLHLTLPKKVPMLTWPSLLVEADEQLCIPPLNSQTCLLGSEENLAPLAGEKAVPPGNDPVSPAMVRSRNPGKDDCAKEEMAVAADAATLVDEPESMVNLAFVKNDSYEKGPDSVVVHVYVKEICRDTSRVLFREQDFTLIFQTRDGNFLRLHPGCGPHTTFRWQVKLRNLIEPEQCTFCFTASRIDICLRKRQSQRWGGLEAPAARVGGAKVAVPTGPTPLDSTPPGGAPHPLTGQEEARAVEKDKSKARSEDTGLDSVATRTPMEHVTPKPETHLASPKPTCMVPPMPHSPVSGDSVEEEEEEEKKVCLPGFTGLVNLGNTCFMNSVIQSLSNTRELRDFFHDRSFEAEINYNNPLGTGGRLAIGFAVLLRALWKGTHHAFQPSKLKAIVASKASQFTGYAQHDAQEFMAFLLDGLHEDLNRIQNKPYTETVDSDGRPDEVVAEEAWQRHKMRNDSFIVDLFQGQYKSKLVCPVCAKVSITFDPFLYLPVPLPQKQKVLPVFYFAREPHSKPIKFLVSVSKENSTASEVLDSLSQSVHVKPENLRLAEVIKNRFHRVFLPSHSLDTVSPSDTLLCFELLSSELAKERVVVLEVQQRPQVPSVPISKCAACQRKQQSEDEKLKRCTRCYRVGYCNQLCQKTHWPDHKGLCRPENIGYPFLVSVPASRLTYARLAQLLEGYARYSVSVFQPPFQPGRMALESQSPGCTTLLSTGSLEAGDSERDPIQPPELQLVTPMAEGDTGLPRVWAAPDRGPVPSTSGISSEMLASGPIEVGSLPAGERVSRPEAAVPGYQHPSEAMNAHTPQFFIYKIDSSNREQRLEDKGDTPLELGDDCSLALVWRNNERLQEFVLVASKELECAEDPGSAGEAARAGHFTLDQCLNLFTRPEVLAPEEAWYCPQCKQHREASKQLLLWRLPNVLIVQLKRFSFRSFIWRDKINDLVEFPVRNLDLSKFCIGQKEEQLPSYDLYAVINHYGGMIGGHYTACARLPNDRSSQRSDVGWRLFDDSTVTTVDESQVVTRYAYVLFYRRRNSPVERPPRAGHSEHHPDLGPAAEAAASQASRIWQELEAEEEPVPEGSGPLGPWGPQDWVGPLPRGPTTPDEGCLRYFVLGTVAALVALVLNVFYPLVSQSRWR
Procedure, shortened: (§1)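 Using Biotin-Ahx-Ub-VS at 0.5 µM final for 1 h, DUBs were labelled in HEK293T lysate (495 µg per sample) that had first been treated in triplicate with fragment at 200 µM or vehicle for 3 h. NeutrAvidin enrichment, LysC and trypsin digestion and diaPASEF LC-MS/MS followed. Spectronaut label-free quantities were global-median-normalised. Values are average log2 fragment/vehicle ratios by unpaired t-test, using proteins with ≥2 unique peptides.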

USP22 = biological target: T2, USP22 (UniProt Q9UPT9)
T2 sequence (whole entry): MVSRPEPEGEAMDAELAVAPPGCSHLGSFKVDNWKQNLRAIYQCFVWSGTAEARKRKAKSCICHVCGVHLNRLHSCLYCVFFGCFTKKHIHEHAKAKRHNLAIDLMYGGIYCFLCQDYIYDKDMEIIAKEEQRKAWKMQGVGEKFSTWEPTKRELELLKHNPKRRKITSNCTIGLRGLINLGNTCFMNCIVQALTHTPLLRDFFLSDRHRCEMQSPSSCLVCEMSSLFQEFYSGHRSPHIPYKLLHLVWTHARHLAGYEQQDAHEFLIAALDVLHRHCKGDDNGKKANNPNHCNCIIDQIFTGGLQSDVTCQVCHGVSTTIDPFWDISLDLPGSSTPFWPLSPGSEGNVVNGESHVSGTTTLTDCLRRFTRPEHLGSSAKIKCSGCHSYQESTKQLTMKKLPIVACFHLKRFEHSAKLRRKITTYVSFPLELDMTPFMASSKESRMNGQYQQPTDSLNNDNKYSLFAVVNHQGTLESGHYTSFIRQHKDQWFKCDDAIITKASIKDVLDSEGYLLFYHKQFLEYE
Procedure, shortened: as §1

USP24 = USP24 (UniProt Q9UPU5)
Procedure, shortened: as §1

USP25 = biological target: T3, USP25 (UniProt Q9UHP3)
T3 sequence (whole entry): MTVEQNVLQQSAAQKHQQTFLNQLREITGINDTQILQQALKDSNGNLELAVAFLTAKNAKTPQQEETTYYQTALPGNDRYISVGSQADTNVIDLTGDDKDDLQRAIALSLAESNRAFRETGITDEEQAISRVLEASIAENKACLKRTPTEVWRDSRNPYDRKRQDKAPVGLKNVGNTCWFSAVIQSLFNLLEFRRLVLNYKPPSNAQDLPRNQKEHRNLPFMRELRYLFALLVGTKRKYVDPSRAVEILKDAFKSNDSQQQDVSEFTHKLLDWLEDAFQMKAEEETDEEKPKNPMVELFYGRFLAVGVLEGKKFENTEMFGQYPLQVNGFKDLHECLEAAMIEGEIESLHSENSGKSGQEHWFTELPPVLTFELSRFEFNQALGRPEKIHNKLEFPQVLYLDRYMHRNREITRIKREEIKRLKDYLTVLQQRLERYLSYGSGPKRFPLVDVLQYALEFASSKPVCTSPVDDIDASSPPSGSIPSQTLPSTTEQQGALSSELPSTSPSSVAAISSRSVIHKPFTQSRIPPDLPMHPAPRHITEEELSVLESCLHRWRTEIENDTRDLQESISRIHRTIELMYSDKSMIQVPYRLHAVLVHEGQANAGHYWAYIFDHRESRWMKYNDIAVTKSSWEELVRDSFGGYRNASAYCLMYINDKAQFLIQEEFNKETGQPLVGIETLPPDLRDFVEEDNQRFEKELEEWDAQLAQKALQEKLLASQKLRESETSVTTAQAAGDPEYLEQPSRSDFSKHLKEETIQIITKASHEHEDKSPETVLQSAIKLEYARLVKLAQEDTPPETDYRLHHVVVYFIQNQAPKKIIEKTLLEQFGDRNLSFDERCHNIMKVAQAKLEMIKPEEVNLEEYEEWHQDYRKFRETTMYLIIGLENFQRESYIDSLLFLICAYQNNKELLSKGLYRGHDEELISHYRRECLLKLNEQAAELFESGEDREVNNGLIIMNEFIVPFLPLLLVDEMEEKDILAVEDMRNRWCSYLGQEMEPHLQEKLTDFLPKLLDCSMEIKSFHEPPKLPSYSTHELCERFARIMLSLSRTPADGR
Procedure, shortened: as §1

USP28 = biological target: T4, USP28 (UniProt Q96RU2)
T4 sequence (whole entry): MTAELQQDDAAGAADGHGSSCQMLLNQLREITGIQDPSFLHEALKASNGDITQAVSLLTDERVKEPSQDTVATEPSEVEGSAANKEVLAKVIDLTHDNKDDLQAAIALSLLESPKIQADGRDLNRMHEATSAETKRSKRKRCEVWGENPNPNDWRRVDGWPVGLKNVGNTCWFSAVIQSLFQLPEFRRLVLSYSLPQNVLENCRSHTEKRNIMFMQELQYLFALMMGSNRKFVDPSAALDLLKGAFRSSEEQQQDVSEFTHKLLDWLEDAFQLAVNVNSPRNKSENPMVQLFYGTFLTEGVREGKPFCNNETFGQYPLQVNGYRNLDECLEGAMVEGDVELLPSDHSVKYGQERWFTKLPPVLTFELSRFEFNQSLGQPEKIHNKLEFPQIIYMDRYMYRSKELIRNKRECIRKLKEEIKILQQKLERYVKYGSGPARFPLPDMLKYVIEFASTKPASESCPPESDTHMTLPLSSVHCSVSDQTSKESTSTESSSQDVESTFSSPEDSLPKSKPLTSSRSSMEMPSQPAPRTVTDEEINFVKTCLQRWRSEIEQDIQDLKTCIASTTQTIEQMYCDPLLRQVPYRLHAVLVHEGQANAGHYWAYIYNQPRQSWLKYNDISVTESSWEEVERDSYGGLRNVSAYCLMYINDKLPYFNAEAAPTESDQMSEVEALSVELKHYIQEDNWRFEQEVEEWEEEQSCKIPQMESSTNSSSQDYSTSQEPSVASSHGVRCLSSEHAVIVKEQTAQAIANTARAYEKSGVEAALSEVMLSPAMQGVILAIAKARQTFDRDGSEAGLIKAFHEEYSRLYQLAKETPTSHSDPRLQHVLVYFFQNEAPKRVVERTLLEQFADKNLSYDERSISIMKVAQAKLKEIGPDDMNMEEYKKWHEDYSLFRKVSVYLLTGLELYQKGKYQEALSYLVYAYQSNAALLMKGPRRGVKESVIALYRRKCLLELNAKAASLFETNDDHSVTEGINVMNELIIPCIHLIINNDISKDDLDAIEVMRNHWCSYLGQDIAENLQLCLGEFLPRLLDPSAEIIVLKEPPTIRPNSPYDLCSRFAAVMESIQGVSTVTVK
Procedure, shortened: as §1

Measured: log2 ratio of Biotin-Ahx-Ub-VS probe labelling

USP24, sequence (Q9UPU5 whole entry): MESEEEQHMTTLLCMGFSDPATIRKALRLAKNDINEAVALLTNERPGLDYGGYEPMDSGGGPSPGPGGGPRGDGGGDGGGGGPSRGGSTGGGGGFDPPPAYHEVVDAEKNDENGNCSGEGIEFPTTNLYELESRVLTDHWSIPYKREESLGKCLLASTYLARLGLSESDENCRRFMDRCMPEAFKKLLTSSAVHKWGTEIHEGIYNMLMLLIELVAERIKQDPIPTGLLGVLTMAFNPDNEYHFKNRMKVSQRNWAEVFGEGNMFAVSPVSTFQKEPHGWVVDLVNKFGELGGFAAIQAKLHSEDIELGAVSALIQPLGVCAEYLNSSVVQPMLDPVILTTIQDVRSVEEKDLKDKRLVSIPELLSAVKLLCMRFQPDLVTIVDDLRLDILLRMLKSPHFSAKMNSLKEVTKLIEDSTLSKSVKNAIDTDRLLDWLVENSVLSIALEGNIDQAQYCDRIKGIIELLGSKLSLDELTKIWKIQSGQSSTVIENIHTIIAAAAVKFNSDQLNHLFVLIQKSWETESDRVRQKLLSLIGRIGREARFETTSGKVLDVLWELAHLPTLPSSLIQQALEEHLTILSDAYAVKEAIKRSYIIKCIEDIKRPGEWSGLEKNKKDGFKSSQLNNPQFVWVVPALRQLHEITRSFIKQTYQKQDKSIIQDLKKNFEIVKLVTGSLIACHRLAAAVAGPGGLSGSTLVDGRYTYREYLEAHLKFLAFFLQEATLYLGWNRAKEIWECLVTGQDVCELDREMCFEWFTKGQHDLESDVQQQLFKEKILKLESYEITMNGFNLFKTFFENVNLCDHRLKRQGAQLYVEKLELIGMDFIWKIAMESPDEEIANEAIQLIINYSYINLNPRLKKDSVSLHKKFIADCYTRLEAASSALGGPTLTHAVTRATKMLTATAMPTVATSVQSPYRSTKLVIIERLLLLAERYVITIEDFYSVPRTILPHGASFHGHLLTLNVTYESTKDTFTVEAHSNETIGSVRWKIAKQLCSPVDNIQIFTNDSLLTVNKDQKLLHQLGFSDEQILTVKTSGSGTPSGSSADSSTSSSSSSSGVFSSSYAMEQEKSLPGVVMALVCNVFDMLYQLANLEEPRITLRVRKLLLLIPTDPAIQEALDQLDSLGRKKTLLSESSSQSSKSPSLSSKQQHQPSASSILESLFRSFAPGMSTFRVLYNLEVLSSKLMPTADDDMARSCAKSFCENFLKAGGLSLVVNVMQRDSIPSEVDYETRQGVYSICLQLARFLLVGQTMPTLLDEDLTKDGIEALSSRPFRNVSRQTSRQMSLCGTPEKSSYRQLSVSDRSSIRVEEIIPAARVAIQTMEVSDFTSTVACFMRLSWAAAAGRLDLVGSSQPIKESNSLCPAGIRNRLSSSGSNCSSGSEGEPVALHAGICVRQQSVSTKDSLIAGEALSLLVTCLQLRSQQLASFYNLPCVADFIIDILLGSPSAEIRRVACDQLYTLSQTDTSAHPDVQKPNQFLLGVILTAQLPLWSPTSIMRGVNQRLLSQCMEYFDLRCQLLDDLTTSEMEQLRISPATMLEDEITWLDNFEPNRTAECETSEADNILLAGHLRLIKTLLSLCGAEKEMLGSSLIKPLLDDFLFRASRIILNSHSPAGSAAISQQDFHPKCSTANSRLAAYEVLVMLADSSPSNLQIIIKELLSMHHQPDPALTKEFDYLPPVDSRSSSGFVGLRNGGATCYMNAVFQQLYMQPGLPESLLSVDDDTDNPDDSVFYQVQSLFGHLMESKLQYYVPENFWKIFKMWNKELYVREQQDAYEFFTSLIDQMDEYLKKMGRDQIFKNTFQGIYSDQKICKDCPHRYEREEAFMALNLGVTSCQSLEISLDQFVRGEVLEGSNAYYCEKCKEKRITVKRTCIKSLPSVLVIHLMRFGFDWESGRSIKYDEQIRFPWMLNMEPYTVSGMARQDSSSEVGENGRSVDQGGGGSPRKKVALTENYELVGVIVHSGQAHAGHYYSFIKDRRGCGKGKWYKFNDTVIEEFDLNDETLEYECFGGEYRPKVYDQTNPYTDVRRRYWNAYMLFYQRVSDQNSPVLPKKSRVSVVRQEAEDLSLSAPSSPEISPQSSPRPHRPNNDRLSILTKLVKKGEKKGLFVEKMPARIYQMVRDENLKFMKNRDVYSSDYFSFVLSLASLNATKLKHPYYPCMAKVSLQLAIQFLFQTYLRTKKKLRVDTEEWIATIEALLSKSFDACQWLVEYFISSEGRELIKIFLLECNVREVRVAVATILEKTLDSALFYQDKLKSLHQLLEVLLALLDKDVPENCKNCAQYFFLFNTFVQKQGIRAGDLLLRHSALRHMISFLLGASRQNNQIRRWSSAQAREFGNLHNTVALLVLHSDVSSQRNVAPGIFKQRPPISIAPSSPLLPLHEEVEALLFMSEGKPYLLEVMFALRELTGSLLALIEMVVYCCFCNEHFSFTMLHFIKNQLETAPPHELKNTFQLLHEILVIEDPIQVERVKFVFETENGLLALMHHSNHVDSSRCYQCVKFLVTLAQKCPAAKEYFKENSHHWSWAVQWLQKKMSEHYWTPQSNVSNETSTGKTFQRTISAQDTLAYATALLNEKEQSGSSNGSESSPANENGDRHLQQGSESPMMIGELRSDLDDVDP

Cc1cnc2[nH]cc(CCNC(=O)CCl)c2c1
inactive: USP19 -0.044 | USP22 -0.375 | USP24 -0.209 | USP25 -0.347 | USP28 -0.759
